The values below come from ChEMBL document CHEMBL3988442, “University of Dundee, Small-Polar-MMV Screening Library” (2021).

For assay [1], the target named is T1, Aspartate--tRNA(Asp/Asn) ligase (Mycobacterium tuberculosis (strain ATCC 25618 / H37Rv)) (UniProt P9WFW3). Note: in the data most compounds retested in dose-response had high values.
T1 sequence (whole entry): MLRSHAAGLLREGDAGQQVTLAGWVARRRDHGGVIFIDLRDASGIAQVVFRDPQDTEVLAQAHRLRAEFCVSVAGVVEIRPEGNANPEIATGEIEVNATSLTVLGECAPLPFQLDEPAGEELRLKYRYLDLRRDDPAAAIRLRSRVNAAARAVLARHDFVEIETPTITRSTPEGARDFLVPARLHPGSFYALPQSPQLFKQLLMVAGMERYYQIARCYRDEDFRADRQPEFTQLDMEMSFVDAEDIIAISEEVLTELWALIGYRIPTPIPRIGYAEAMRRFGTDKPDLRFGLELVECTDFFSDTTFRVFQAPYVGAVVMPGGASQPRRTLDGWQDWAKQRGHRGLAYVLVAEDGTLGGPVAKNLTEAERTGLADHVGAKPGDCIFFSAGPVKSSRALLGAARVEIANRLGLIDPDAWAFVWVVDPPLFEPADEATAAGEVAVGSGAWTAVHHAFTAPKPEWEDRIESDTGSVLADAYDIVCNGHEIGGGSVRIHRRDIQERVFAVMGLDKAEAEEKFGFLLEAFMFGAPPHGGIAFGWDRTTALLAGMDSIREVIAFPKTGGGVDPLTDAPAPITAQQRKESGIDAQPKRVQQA
Description: Assay for Asp RNA synthetase-1 from Mycobacterium tuberculosis. The conditions noted are these: 30 µM. Also on record: scale not given: direction of the effect not stated beside the values. The class given is functional.

Assay [2] concerns the target Shiga toxin 2 (Escherichia coli O157:H7) (UniProt P09385+P09386). The experiment in a line: E. coli 0.157:H7 Shiga Toxin SOP - stx2 screening assay. Type of assay: functional. Also on record: scale not given: direction of the effect not stated beside the values. The note with it: 30 µM.

In the case of `O=C(c1ccnnc1)N1CCC2(CC1)CC(N1CCOCC1)C2`, the Percent Effect in assay [1] is 2.89%; in assay [2], -0.921%.
Consider `CCc1nc(C2CCCN(C(=O)c3ccc4c(c3)nnn4C)C2)no1` (stereo unspecified), for which the results for the Percent Effect in assay [1] and in assay [2] were 4.32% and -19.5%, respectively.
With `CN(CC1COc2ccccc2O1)C(=O)NCCCn1ccnc1` (stereo unspecified), the Percent Effect in assay [1] is -0.767%; in assay [2], 11.4%.
